Screening data as filed in PubChem.
The list is not random: actives were taken first. Their share in the collection is about 21%.
Pf growth 48h – inhibits P. falciparum growth in the first generation, 48 h; 310,000 compounds, 5.9% hits; Potency, µM (doses to about 28.7 µM), inactives show at the top dose activity change, negative = inhibition, usual class: inhibitors; AID 504832; P. falciparum luciferase growth in erythrocytes, 48 h; active = well fitted inhibition curve with a large enough effect; inconclusive = small, poorly fitted or top-dose-only effect, or another doubt; inactive = no such curve, though single readings can be large or run the other way; note: potency is the fitted concentration of half-maximal effect; % is set by controls: 0 for no effect and ±100 for the full control effect
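Here the parasites carry a stable luciferase gene and grow inside erythrocytes in Albumax-based RPMI medium with compound for one erythrocytic cycle. Activity is scored as loss of luminescent signal.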
CHX counter – counter-screen hit for Shiga toxin inhibitors, cycloheximide; cell reporter, cycloheximide protein synthesis inhibition counterscreen; max response, %; 300,000 compounds, 12% hits; AID 2314; in the data active = max response mostly above about 13%, no sharp cut-off; inactive = mostly below about 14%; note: read at 38.3 µM for the half of the compounds with a filed dose; 0% is about no effect
NS1 function inh – blocks influenza NS1 protein function; Potency, µM (series often up to 46.1 µM), inactives show top-dose activity, positive = more growth; 270,000 compounds, 0.4% hits; AID 2326; note: potency is the fitted concentration of half-maximal effect; actives are rising curves; nearly all actives have a fitted effect of over 50% in size
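A cell-based growth assay was used: compounds that relieve NS1-induced slow growth of budding yeast raise OD600. Assay medium was yeast nitrogen base with ammonium sulphate and -URA supplement, pH 6.0, with 2% galactose.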
Shiga inhibitor – inhibitors of Shiga toxin in Vero cells; Vero cells, Shiga toxin protein synthesis inhibition reporter; inhibition, % at 38.7 µM; 290,000 compounds, 9.2% hits; in the data active = inhibition mostly above about 28%, no sharp cut-off; inactive = mostly below about 43%; note: 0% is about no effect
SARS PLP yeast – blocks SARS-CoV papain-like protease in a yeast assay. S. cerevisiae expressing SARS-CoV PLpro, growth rescue. Potency, µM (top dose mostly 32.9 µM), without a hit: at the highest dose activity, positive = growth rescue, most hits filed as activators. 330,000 compounds, 0.19% hits; note: potency is the fitted concentration of half-maximal effect; 0% is about no effect; nearly all actives have a fitted effect of over 55% in size
Pf growth 96h – inhibits malaria parasite growth, 96 h | 320,000 compounds, 6.9% hits | Potency, µM (titrated, usually from 28.7 µM), inactives show at the top dose activity change, negative = inhibition, hits mostly inhibitors | P. falciparum luciferase reporter growth, 96 h; active = well fitted inhibition curve with a large enough effect; inconclusive = small, poorly fitted or top-dose-only effect, or another doubt; inactive = no such curve, though single readings can be large or run the other way; note: potency is the fitted concentration of half-maximal effect; % is set by controls: 0 for no effect and ±100 for the full control effect
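Compounds incubated with erythrocytes infected by luciferase-expressing P. falciparum (2% hematocrit, 0.05% parasitemia final) for 96 hours, 37 C in 5% CO2. Growth inhibition scored as decreased luciferase luminescence.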
Starred values were filed as active, the others as inactive; ? = inconclusive; nt = no result shown; + = active, no number; [ ] = remark or other dose. Unless noted, calls come from the whole dose curve.

SMILES	Pf growth 48h	CHX counter	NS1 function inh	Shiga inhibitor	SARS PLP yeast	Pf growth 96h
Cn1ccs/c1=N\C(=O)Nc1cccc(Cl)c1	154.0%	41.8*	-6.5%	71.4*	-3.8%	207.9%
CCCSc1nsc(SCCC)c1C#N	nt	21.5*	0.0%	46.4*	8.5%	?
Cc1cc(C)cc(NC(=S)NCc2cccs2)c1	19.4%	-1.9	2.6%	25.9*	-25.6%	-1.3%
Cc1ccc(C(=O)N(CC#N)CC#N)cc1C	36.3%	-0.3	-2.6%	-14.4	0.5%	36.8%
CC1=NN(C(N)=S)C(=O)C1N=Nc1ccc(Cl)cc1Cl (stereo not given)	?	25.4*	-98.4%	76.6*	-20.5%	?
COC(=O)c1cc2c(C)[nH]c(C)c2cc(C(=O)OC)c1=O	16.3%	-1.9	14.5%	-6.0	6.5%	-1.2%
Cc1cc(C)nc(NC2=NCCN2C(=S)Nc2c(C)cccc2C)n1	-22.1%	-1.6	3.3%	-3.6	0.8%	?
COC(C)(C)[C@H](O)COc1c2ccoc2cc2oc(=O)ccc12	29.4%	-4.3	-10.8%	-15.6	19.1%	-12.1%
NC1=CC(=O)c2cccc3cccc1c23	2.94µM*	-3.6	-37.5%	-1.8	-4.8%	0.0%
O=C(O)c1cccc(Cn2c(Cl)c(/C=N/NC(=O)c3ccco3)sc2=O)c1	-8.3%	33.4*	4.0%	26.8*	?	-13.0%
CC(C)c1cc(C(=O)Nc2cccc(C(F)(F)F)c2)no1	nt	49.7*	-4.0%	121.5*	-10.4%	?
COc1cccc(/C=C/C(=O)Nc2ccc3c(c2)OCCO3)c1OC	218.3%	26.9*	nt	88.0*	-2.0%	235.1%
Brc1ccccc1Cn1c(-c2cscn2)nc2ccccc21	nt	-5.1	0.3%	-10.3	?	10.4µM*
O=C(NCC(=O)N1CCN(C(=O)c2ccco2)CC1)c1ccc(Br)cc1	48.1%	-3.8	-2.3%	-3.8	-10.5%	-36.8%
Cc1ccc2nc(NC(=O)COC(=O)c3ccccn3)sc2c1	166.9%	36.2*	nt	119.4*	-3.0%	147.2%
Cc1ccc(S(=O)(=O)N(C)C)cc1NC(=O)C1CCCN(C(=O)c2ccc(Cl)cc2)C1 (stereo not given)	7.38µM*	nt	nt	nt	-1.6%	4.65µM*
COc1ccc(Cn2c(-c3ccc(C)cc3)nc3c(c(=O)c4ccccc4n3C)c2=O)cc1	13.1µM*	-5.0	7.5%	-10.9	-5.0%	?
O=[N+]([O-])c1ccc2c(c1)C(N1CCOCC1)/C(=C/COc1ccc3ccccc3c1Br)O2 (stereo not given)	6.57µM*	11.6	?	-5.7	4.3%	?
Cc1ccc(C)c(COC(=O)c2cc([N+](=O)[O-])ccc2N2CCOCC2)c1	?	nt	nt	nt	2.2%	?
Cc1cccc(C)c1NC(=O)c1ccc([N+](=O)[O-])s1	?	-2.3	-42.9%	-4.9	-47.1%	0.0%
Clc1ccc(-c2nc(C3CCCCC3)no2)cc1	117.4%	31.8*	nt	89.5*	2.2%	-14.5%
O=C(N/N=C/c1c[nH]c2ccc(Br)cc12)c1ccccn1	45.8%	11.2	-8.0%	35.0	-4.5%	?
CN(CC(=O)Nc1cccc(F)c1)C(=O)CC1CC2CCC1C2 (stereo not given)	?	-1.6	2.8%	-3.4	-2.8%	?
O=C1C=CC(=O)N1c1cccc(-c2ccccc2)c1	13.7%	16.0	-48.4%	19.8	-6.6%	32.3%
CCN1C(=O)CC(Sc2ccccc2N)C1=O (stereo not given)	4.7%	7.7	-0.8%	12.4	2.6%	1.47µM*
SMILES	Pf growth 48h	CHX counter	NS1 function inh	Shiga inhibitor	SARS PLP yeast	Pf growth 96h
COCCCNC(=S)NCCc1ccc(F)cc1	55.7%	25.7	nt	44.6*	2.9%	-15.6%
COc1cccc(C(=O)Nc2ccc(NC(=O)C3CCCCC3)nc2)c1	?	0.8	2.4%	22.1	2.4%	-2.1%
CC1=CCC(C(=O)O)C(C(=O)O)C1 (stereo not given)	53.9%	-6.8	2.6%	-8.6	4.9%	39.8%
COc1ccccc1N1CCN(c2nc3ccccn3c(=O)c2C=O)CC1	-6.1%	29.2*	-2.7%	34.9*	-0.7%	?
Cc1nc(N)nc(Nc2ccc(C#N)cc2)c1Br	-3.8%	-2.3	-2.7%	19.7	-1.1%	-22.2%
C=CCn1c(CCNC(=O)c2ccccc2F)nnc1SCC(=O)Nc1nc2ccccc2s1	nt	11.3	2.7%	-19.7	8.0%	11.7µM*
COc1cccc(NC(=S)N(CCCN2CCOCC2)C(C)c2cc3cccc(OC)c3o2)c1 (stereo not given)	?	7.3	nt	-13.0	-5.4%	2.08µM*
CC(=O)Nc1ccc(S(=O)(=O)Nc2nc3ccc(C)cc3s2)cc1	30.5%	-3.8	0.7%	-6.9	2.4%	25.9%
CN=c1sc(C(=O)Nc2cccc(Cl)c2)cc(=O)n1C	14.2%	-1.7	-12.6%	-16.6	1.1%	-7.0%
COc1ccc(NC(=O)CSc2nnc(Cc3cccs3)n2C)cc1	?	nt	nt	nt	2.1%	-22.1%
O=C(CSc1nc2cc(Cl)ccc2c(=O)n1Cc1ccco1)Nc1ccc(S(=O)(=O)N2CCOCC2)cc1	?	13.9	?	-57.1	9.1%	10.4µM*
COc1ccc(Cn2nnnc2CN(Cc2cc3ccc(C)cc3[nH]c2=O)C2CCCC2)cc1	9.28µM*	-3.1	-35.9%	19.7	2.3%	4.2%[5.75 µM]
O=[N+]([O-])c1ccccc1S(=O)(=O)N1CCN(c2ccc(F)cc2)CC1	4.5%	-1.2	-31.0%	-6.6	-8.8%	?
CC1Cc2nc(SCC(=O)N3CCc4ccccc43)n(C)c(=O)c2S1 (stereo not given)	32.2%	-4.8	-80.8%	11.8	-6.6%	?
COc1cccc(NC(=O)CSc2nnc(-c3cccc(OC(C)C)c3)n2N)c1	66.4%	-2.5	-24.2%	-12.6	-11.6%	40.1%
N#CC(C#N)=Cc1c(N2CCN(c3ccccc3)CC2)nc2ccccn2c1=O	nt	33.1*	3.5%	82.3*	-2.8%	?
CC(C)(O)C(=O)NNC(=S)Nc1cccc(C(F)(F)F)c1	12.6%	9.7	4.5%	-3.7	-0.4%	11.7µM*
C/C=C(\C)c1nnc(NC(=O)OCC)s1	27.5%	14.6*	5.1%	42.4*	-4.9%	nt
COc1ccc2c(c1)O/C(=C\c1sccc1C)C2=O	-72.5%	23.7*	-3.0%	122.9	10.3%	80.5%
CC1CN(c2nc3ccccn3c(=O)c2C=O)CC(C)O1 (stereo not given)	20.1%	-3.5	4.4%	22.6	0.1%	11.7µM*
CCC1(C(=O)OC)CCc2c(cc(OC)c3ccccc23)C1=O (stereo not given)	-14.8%	-3.4	-7.3%	-2.3	-4.2%	?
COc1ccc(C(=O)NNC(=O)c2ccc3ccccc3n2)cc1	-28.9%	nt	nt	nt	0.1%	-7.5%
Nc1ccc2nc(CCCO)[nH]c2c1	?	-1.0	-1.5%	-1.5	-2.7%	28.4%
O=C1CC(SC(=Nc2ccccc2)Nc2ccccc2)C(=O)N1c1ccc(Cl)cc1 (stereo not given)	?	-1.6	-1.8%	-2.4	3.1%	?
CN1C(=O)c2cccc(NC(=O)CCc3ccccc3)c2C1=O	nt	-0.9	-58.8%	-6.9	-7.7%	-14.5%
